Publication PMC4336329 (PLoS ONE, 2015)
About 14,000 (4.5%) of roughly 310,000 compounds showed an effect of 50% or more. The effect is printed as a negative number. The sample holds strong results, similar compounds and a random draw of the others, so the mix is not that of the screen.

Target: human ether-à-go-go-related gene (hERG) potassium channel (human, UniProt Q12809)
Assay: primary screen, population patch clamp on CHO cells stably expressing hERG; higher = less effect of the substance
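Also: peak tail current of the secondary pulse compared with the same well before compound.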

Sequence of human ether-à-go-go-related gene (hERG) potassium channel (Q12809 whole entry, looked up): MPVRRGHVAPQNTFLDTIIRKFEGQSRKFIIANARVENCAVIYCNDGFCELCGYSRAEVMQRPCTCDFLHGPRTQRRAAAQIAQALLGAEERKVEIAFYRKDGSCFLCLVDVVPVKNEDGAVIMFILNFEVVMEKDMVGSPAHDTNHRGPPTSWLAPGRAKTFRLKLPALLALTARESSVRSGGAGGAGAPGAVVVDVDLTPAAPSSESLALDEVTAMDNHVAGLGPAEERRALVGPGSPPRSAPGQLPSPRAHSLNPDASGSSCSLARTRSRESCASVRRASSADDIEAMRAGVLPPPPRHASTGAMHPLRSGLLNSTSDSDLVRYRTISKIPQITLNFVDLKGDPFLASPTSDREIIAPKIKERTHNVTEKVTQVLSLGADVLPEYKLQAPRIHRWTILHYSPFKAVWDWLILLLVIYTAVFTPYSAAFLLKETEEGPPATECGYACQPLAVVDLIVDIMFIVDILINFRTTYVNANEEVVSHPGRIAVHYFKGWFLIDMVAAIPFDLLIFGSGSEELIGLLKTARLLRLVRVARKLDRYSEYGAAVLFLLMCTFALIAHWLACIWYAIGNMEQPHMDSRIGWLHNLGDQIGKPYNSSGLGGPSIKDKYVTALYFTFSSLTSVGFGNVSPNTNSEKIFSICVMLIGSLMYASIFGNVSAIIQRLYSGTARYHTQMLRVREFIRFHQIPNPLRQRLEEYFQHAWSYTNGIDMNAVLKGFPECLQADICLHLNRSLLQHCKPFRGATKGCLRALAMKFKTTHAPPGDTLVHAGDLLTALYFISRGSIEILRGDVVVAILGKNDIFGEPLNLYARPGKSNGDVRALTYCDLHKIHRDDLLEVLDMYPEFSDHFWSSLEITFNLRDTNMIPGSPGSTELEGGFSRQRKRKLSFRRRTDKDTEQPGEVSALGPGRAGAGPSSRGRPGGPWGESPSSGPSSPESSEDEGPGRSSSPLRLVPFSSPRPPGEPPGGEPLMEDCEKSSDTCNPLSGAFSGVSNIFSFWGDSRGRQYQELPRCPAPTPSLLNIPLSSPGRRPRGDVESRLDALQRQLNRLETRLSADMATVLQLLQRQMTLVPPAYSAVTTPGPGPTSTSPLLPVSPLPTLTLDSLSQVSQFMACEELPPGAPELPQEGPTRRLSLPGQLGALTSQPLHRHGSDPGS

Compound	hERG current change (%, negative = inhibition) at 10uM [%]
O=S(=O)(NCc1ccccc1)NCc1ccccc1F	7.69
CC(C)(C)c1ccc(/C=C/C(=O)NCCCn2ccnc2)cc1	-46.5
CC(Oc1ccccc1)C(=O)N1CCN(C(=O)C(C)Oc2ccccc2)CC1 (centres unmarked)	8.52
COc1ccc(NC(=O)c2cc3c(s2)CCC(C)C3)cc1S(=O)(=O)N1CCOCC1 (centres unmarked)	-19.1
Cc1cc(NS(=O)(=O)c2ccc(NC(=O)CSc3nc4ncc(Br)cc4[nH]3)cc2)nc(C)n1	20.8
Cc1ccc2nc(SCc3nnc(-c4ccccc4Br)o3)[nH]c2c1	-6.41
O=S(=O)(/N=C(/NS(=O)(=O)c1ccccc1)c1ccccc1)c1ccccc1	20
COc1ccc(-c2cc(C(=O)N/N=C(\C)c3cccnc3)c3ccccc3n2)cc1	8.87
COc1ccc(-c2csc(N(CCCN(C)C)C(=O)c3ccccc3C)n2)cc1.Cl	-75.1
COc1ccc(O)c(-c2cc(-c3ccccc3[N+](=O)[O-])[nH]n2)c1	-11.7
CN(C)c1cc[n+](CC(=O)Nc2cc(C(F)(F)F)ccc2Cl)cc1.[Cl-]	7.63
CCOC(=O)N1CCN(C(=O)C2CCN(Cc3nc(-c4ccccc4C)oc3C)CC2)CC1	-58.3
COCCn1c(SCC(=O)NC2CCCC2)nnc1C(C)C	22.6
Cc1ccccc1Nc1cc(C(=O)NCc2ccco2)c2ccccc2n1	20.3
O=C(CNC1C(=O)Nc2ccccc21)Sc1ccccc1 (centres unmarked)	22.3
Cc1c(NC(=O)CN2CCC(C(N)=O)CC2)cccc1[N+](=O)[O-]	26.4
Cc1ccc(F)cc1CNC(=O)C1CCC(=O)N(CCCN2CCCC2=O)C1 (centres unmarked)	14.6
COc1ccc([C@H]2CC(=O)C=C(c3cccc(Br)c3)C2)cc1	-1.14
COc1ccc(C(=O)NCc2ccc(N3CCN(C(=O)OC(C)(C)C)CC3)cc2)cc1	-12.7
O=C(CSc1nc2c(sc3ccccc32)c(=O)n1CCCN1CCCC1)NCC1CCCO1 (centres unmarked)	-61.6
O=C(Cn1cnc2c(nnn2Cc2ccccc2F)c1=O)N1CCN(c2ccccc2)CC1	-31.2
Cc1cnc(NC(=O)C(C)N2CCN(C)CC2)s1.O=C(O)C(=O)O (centres unmarked)	20.7
CC(=O)Nc1ccc(S(=O)(=O)NCCC(=O)OCc2ccc([N+](=O)[O-])cc2)cc1	-57.4

Compound	hERG current change (%, negative = inhibition) at 10uM [%]
Cc1cc(NC(=O)CSCC(=O)Nc2cc(Cl)ccc2N2CCN(C)CC2)no1	-25.7
CCn1cc(C(=O)N2CCN(c3ccc(F)cc3)CC2)c2cc(OC)c(OC)cc2c1=O	-69.5
COc1ccccc1N/C(=N/S(=O)(=O)c1ccc(C)cc1)c1ccccc1	-31
COC(=O)Cc1cc(=O)n(-c2nc3ccccc3[nH]2)[nH]1	-23.3
CCCCN(C(=O)c1cccc(S(=O)(=O)N2CCCCC2)c1)C1CCS(=O)(=O)C1 (centres unmarked)	-52.1
NS(=O)(=O)c1cccc(NC(=O)c2cccnc2Oc2ccccc2)c1	12.7
CN1CCCN(C(c2ccccc2)c2ccc(Cl)cc2)CC1.Cl (centres unmarked)	-73.8
O=C(C[n+]1ccccc1)N/N=C/c1ccc(Cl)cc1.[Cl-]	-5.76
CSc1nnc2c(n1)OC(c1ccccn1)N(C(C)=O)c1ccccc1-2 (centres unmarked)	1.42
Cc1ccc2c(c1)c(=O)c1c3n2CCN(CC2CO2)C3CC1 (centres unmarked)	4.27
CCCNC(=O)c1nn2c(C(F)(F)F)cc(-c3ccccc3)nc2c1Cl	-4.1
Cc1ccc(-n2c(N)cc(=O)nc2SCC(=O)N2CCN(c3ccccc3)CC2)cc1	-0.877
COc1cccc(-n2c(O)c(C=NCc3ccccn3)c3ccccc3c2=O)c1	-26.2
CC1(C)CC(=O)C=C(NC2CCCCCC2)C1	-1.93
CN1CCN(C2CCCCC2NS(=O)(=O)c2ccc(Cl)cc2)CC1 (centres unmarked)	-29.8
Cc1ccc(S(=O)(=O)N2CCN(CC(=O)N/N=C\C(Cl)=C\c3ccccc3)CC2)cc1	-48
S=c1oc(-c2ccncc2)nn1CCc1ccncc1	13
COc1ccc(CCNC(=O)c2cc3c(=O)n4ccccc4nc3n(C3CCCCC3)c2=N)cc1	-81.3
O=C(Cc1ccc(F)cc1)N1CCC(N2CCC(C(=O)N3CCOCC3)CC2)CC1	9.76
CN1CCN(CCCNC(=O)c2ccc3c(Cl)c4c(nc3c2)CCCC4)CC1	-6.81
Cc1cc2c(cc1C)C(=O)NC(C)(C)C2	8.73
Cc1cc(=O)oc2cc(OCC(=O)Nc3ccccc3C(N)=O)c(Cl)cc12	18.5
CCCCCn1c(SCCN2CCOCC2)nc2c1c(=O)[nH]c(=O)n2C	-66.5

Compound	hERG current change (%, negative = inhibition) at 10uM [%]
O=C(O)/C=C/C(=O)N1CCN(c2ccccc2F)CC1	7.85
OCCNc1c2ccccc2nc2c(F)c(F)c(F)c(F)c12	14.6
CCCC(O)(c1ccc(OC)cc1)C(CN(C)C)c1ccccc1 (centres unmarked)	-4.69
CC(C)(C)C(=O)NC1(C(F)(F)F)N=C2SCCN2C1=O (centres unmarked)	-4.77
Cc1ccccc1CSc1ccc2nnc(-c3ccccn3)n2n1	-81.6
Nc1ccc(Br)c[n+]1Cc1cccc2cccnc12.[Br-]	-51.6
CCN1CCN(c2ccc(S(=O)(=O)N3CCOCC3)cc2NC(=O)C(C)Oc2ccc(F)cc2)CC1 (centres unmarked)	-57.4
Cl.N=C(N)SCc1ccc(O)c([N+](=O)[O-])c1	-0.169
CC(C)c1ccc(/C=C2\SC(=O)N(CC(=O)NC3C=CS(=O)(=O)C3)C2=O)cc1 (centres unmarked)	5.89
Cc1ccc(-n2nnnc2SCC(=O)NCC2(N3CCCCC3)CCCCC2)c(C)c1	-284
COC1(OC)N=C(N)C2(C#N)C(c3ccc(C)cc3)C12C#N (centres unmarked)	10.1
CCNS(=O)(=O)c1ccc(Br)c(OC)c1	10.4
O=C(Nc1cccc(S(=O)(=O)N2CCCCC2)c1)C1CCC1	3.43
Cc1cc(C)c(C)c(OCCNCc2ccccc2)c1.O=C(O)C(=O)O	-5.47
CCOC(=O)c1sc(NC(=O)c2ccncc2)c(C#N)c1C	22.8
CSc1cccc(CN2CCCC(C(=O)Nc3cccc(-n4cccn4)c3)C2)c1 (centres unmarked)	-28.6
Cc1ccc2c(c1)C1CN(C)CCC1N2C(=O)c1cccs1 (centres unmarked)	-22
Cc1ccccc1NC(=O)C1CCN(C(=O)N2CCOc3ccccc32)CC1	-8.57
O=C(NCc1ccncc1)/C(=N/O)c1ccccc1	18.7
COC(=O)C1=C(c2ccc(OC)c(OC)c2)C[C@@H]2CC[C@H]1N2C(=O)NCCCOC(C)C	15.3
CN1/C(=C\C(=O)CSc2nnc(NCc3ccccc3)s2)C(C)(C)c2ccccc21	-13.1
CCCn1ncc(CN2CCCC(C(=O)c3cccc(OC(C)C)c3)C2)c1C (centres unmarked)	-48.8
CC(C)(C)n1nnnc1C(c1ccc(C(F)(F)F)cc1)N(Cc1ccc(F)cc1)Cc1ccco1 (centres unmarked)	8.86

Compound	hERG current change (%, negative = inhibition) at 10uM [%]
O=C(O)c1cc(NC(=O)c2cccc(C(=O)Nc3cc(C(=O)O)cc(C(=O)O)c3)c2)cc(C(=O)O)c1	15.8
Clc1c(CSc2nc3ccccc3o2)nc2ccccn12	-20.4
Cn1c(=O)c2c(nc(N/N=C/c3cccnc3)n2Cc2ccccc2)n(C)c1=O	-51.2
CC1CC(C)CN(C(=O)COC(=O)c2cc([N+](=O)[O-])ccc2N2CCOCC2)C1 (centres unmarked)	-54.7
O=C(CCSCc1ccc(Cl)cc1)NCCC1=CCCCC1	11.4
CN(C)C(=O)COC(=O)c1ccccc1OCC(=O)Nc1ccc(SC(F)F)cc1	-51.8
CC1CCN(CCCNC(=O)c2nn(C)c3c2CS(=O)(=O)c2ccccc2-3)CC1	-23.6
Cc1cnc(C(=O)OCC(=O)NCCc2ccccc2)cn1	-3.4
COc1ccc2c(c1)[nH]c1c(=O)n(CCN(C)C)cnc12	-34.1
Cc1cc(C)c(C)c(S(=O)(=O)N2CCN(CC(=O)Nc3ccc([N+](=O)[O-])cc3)CC2)c1C	15.4
Cc1cccc(C)c1OCc1cc(C(=O)N(Cc2nccn2C)C(C)C)no1	-5.91
CC1=NN(C(N)=S)C(=O)C1N=Nc1ccccc1Cl (centres unmarked)	20.2
COc1cccc(/C=C2/Sc3ccc(C(=O)NCCN4CCCC4)cc3NC2=O)c1	-39.1
Cc1cc(C)n(-c2ccc(C(=O)Nc3cccc([N+](=O)[O-])c3)cc2)n1	40.2
O=C(Nc1ccc2c(c1)CCC2)Nc1ccc2c(c1)OCO2	6.88
COc1ccc(/C=C2\C(=O)NCC(=O)N2Cc2ccccc2)cc1	4.69
CCOC(=O)C1(CCOc2ccccc2)CCN(C(=O)c2cncs2)CC1	-70.7
CCOC(=O)N1CCN(CCC(=O)c2ccc(Cl)cc2)CC1.Cl	-40.9
O=C(NCC1CCCCC1)C1(CC2CC(c3cccc(Br)c3)=NO2)CCNCC1 (centres unmarked)	-24.1
O=C(O)c1cc2cc(F)ccc2[nH]1	16.2
